This note sets out measurements from article PMC11006913.

Where a chain is given by its changes, count along the chain named.

Assay in all cases: PBM; 200 nM protein, PBS
What all share (conditions): dsDNA, one strand shown

Assay [1] deals with HOXB4 (Homo sapiens, UniProt P17483 148-234).
In assay [2] the target is HOXB6 (Homo sapiens, UniProt P17509 132-218, K202E).
The target in assay [3] is HOXB4 (Homo sapiens, UniProt P17483 148-234, V174I).
Assay [4] addresses HOXB6 (Homo sapiens, UniProt P17509 132-218).
Assay [5] addresses HOXA4 (Homo sapiens, UniProt Q00056 201-287, R217L).
Assay [6] concerns the target PRRX1 (Homo sapiens, UniProt P54821 80-166, F113S).
Assay [7] addresses HOXA2 (Homo sapiens, UniProt O43364 129-215, R185T).
Assay [8] addresses HOXA2 (Homo sapiens, UniProt O43364 129-215, R185K).
Assay [9] has as its target HOXA2 (Homo sapiens, UniProt O43364 129-215, Y150S).
Assay [10] concerns the target PRRX1 (Homo sapiens, UniProt P54821 80-166).
For assay [11], the target named is HOXA2 (Homo sapiens, UniProt O43364 129-215).
HOXA2 (Homo sapiens, UniProt O43364 129-215), sequence (O43364 129-215): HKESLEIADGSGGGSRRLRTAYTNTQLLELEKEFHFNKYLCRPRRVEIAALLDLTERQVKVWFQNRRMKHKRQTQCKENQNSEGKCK
For assay [12], the target named is ALX1 (Homo sapiens, UniProt Q15699 118-204, L144V).
ALX1 (Homo sapiens, UniProt Q15699 118-204, L144V), sequence (Q15699 118-204 L144V): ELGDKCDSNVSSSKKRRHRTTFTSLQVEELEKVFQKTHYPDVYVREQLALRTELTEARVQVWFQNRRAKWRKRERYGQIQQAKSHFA
The target in assay [13] is ALX1 (Homo sapiens, UniProt Q15699 118-204, L144R).
ALX1 (Homo sapiens, UniProt Q15699 118-204, L144R), sequence (Q15699 118-204 L144R): as the sequence (Q15699 118-204 L144V) above, with V27R counted along it
Assay [14] concerns the target ALX1 (Homo sapiens, UniProt Q15699 118-204).
The target in assay [15] is HOXC10 (Homo sapiens, UniProt Q9NYD6 254-340).
HOXC10 (Homo sapiens, UniProt Q9NYD6 254-340), sequence (Q9NYD6 254-340): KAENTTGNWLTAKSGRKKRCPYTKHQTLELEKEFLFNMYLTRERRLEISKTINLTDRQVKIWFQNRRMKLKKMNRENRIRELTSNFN
The target of assay [16] is T1, NKX2-6 (Homo sapiens, UniProt A6NCS4 118-204, R150C).
T1 sequence: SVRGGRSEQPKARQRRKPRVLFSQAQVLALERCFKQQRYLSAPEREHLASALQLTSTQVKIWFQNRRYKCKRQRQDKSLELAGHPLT

Assay [17] concerns the target HOXC10 (Homo sapiens, UniProt Q9NYD6 254-340, K271E).
Assay [18] concerns the target ALX4 (Homo sapiens, UniProt Q9H161 200-286).
The target in assay [19] is ALX4 (Homo sapiens, UniProt Q9H161 200-286, Q225E).
ALX4 (Homo sapiens, UniProt Q9H161 200-286, Q225E), sequence (Q9H161 200-286 Q225E): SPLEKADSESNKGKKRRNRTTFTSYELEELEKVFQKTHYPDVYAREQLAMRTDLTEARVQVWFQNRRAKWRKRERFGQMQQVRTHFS
Assay [20] deals with T2, PAX4 (Homo sapiens, UniProt O43316 9-242, R200K).
T2 sequence: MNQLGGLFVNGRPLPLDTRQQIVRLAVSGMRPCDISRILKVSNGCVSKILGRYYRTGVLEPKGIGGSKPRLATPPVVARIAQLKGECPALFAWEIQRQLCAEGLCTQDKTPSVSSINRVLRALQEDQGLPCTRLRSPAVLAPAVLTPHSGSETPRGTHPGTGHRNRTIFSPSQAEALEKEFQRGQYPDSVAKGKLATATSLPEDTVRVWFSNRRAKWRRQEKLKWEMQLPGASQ

The target in assay [21] is T3, PAX4 (Homo sapiens, UniProt O43316 9-242).
T3 sequence: T2 sequence with K192R

The target in assay [22] is ALX3 (Homo sapiens, UniProt O95076 139-225, N203Q).
ALX3 (Homo sapiens, UniProt O95076 139-225, N203Q), sequence (O95076 139-225 N203Q): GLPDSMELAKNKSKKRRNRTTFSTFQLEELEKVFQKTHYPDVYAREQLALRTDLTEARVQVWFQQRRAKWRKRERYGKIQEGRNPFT
Assay [23] has as its target T4, PAX4 (Homo sapiens, UniProt O43316 9-242, R200Q).
T4 sequence: T2 sequence with K192Q

Assay [24] has as its target T5, PAX4 (Homo sapiens, UniProt O43316 9-242, F177V).
T5 sequence: T2 sequence with F169V, K192R

The target in assay [25] is ALX3 (Homo sapiens, UniProt O95076 139-225).
ALX3 (Homo sapiens, UniProt O95076 139-225), sequence (O95076 139-225): as the sequence (O95076 139-225 N203Q) above, with Q65N counted along it
The target in assay [26] is T6, PAX4 (Homo sapiens, UniProt O43316 9-242, F177Y).
T6 sequence: T2 sequence with F169Y, K192R

Assay [27] addresses ALX3 (Homo sapiens, UniProt O95076 139-225, L168Q).
Assay [28] has as its target ALX3 (Homo sapiens, UniProt O95076 139-225, L168V).
Assay [29] concerns the target T7, PAX4 (Homo sapiens, UniProt O43316 9-242, R227W).
T7 sequence: T2 sequence with K192R, R219W

In assay [30] the target is ALX3 (Homo sapiens, UniProt O95076 139-225, N203S).
ALX3 (Homo sapiens, UniProt O95076 139-225, N203S), sequence (O95076 139-225 N203S): as the sequence (O95076 139-225 N203Q) above, with Q65S counted along it

HOXB4 (Homo sapiens, UniProt P17483 148-234, V174I), sequence (P17483 148-234 V174I): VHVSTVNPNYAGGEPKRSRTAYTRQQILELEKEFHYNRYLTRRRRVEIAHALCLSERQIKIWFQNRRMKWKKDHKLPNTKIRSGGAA
HOXB4 (Homo sapiens, UniProt P17483 148-234), sequence (P17483 148-234): as the sequence (P17483 148-234 V174I) above, with I27V counted along it
HOXB6 (Homo sapiens, UniProt P17509 132-218, K202E), sequence (P17509 132-218 K202E): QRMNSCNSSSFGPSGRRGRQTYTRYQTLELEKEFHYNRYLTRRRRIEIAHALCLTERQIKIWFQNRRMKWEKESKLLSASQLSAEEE
HOXB6 (Homo sapiens, UniProt P17509 132-218), sequence (P17509 132-218): as the sequence (P17509 132-218 K202E) above, with E71K counted along it
HOXC10 (Homo sapiens, UniProt Q9NYD6 254-340, K271E), sequence (Q9NYD6 254-340 K271E): as the sequence (Q9NYD6 254-340) above, with K18E counted along it
ALX3 (Homo sapiens, UniProt O95076 139-225, L168V), sequence (O95076 139-225 L168V): as the sequence (O95076 139-225 N203Q) above, with L30V, Q65N counted along it
ALX1 (Homo sapiens, UniProt Q15699 118-204), sequence (Q15699 118-204): as the sequence (Q15699 118-204 L144V) above, with V27L counted along it
HOXA2 (Homo sapiens, UniProt O43364 129-215, R185T), sequence (O43364 129-215 R185T): as the sequence (O43364 129-215) above, with R57T counted along it
PRRX1 (Homo sapiens, UniProt P54821 80-166), sequence (P54821 80-166): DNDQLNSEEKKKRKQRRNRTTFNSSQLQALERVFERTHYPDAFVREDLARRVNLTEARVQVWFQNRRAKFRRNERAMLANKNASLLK
HOXA2 (Homo sapiens, UniProt O43364 129-215, Y150S), sequence (O43364 129-215 Y150S): as the sequence (O43364 129-215) above, with Y22S counted along it
HOXA4, sequence (Q00056 201-287 R217L): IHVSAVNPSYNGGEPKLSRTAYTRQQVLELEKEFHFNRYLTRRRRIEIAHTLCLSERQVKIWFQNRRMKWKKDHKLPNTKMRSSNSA
HOXA2 (Homo sapiens, UniProt O43364 129-215, R185K), sequence (O43364 129-215 R185K): as the sequence (O43364 129-215) above, with R57K counted along it
ALX3 (Homo sapiens, UniProt O95076 139-225, L168Q), sequence (O95076 139-225 L168Q): as the sequence (O95076 139-225 N203Q) above, with L30Q, Q65N counted along it
ALX4 (Homo sapiens, UniProt Q9H161 200-286), sequence (Q9H161 200-286): as the sequence (Q9H161 200-286 Q225E) above, with E26Q counted along it
PRRX1 (Homo sapiens, UniProt P54821 80-166, F113S), sequence (P54821 80-166 F113S): as the sequence (P54821 80-166) above, with F34S counted along it

Turning to CAGGCGCG, the binding signal is 7.35 upbm affinity estimate (log intensity, higher = more binding, comparable within an allelic series) in [1]; 9.01 upbm affinity estimate (log intensity, higher = more binding, comparable within an allelic series) in assay [2]; 7.45 upbm affinity estimate (log intensity, higher = more binding, comparable within an allelic series) in [3]; 8.9 upbm affinity estimate (log intensity, higher = more binding, comparable within an allelic series) in [4].

On to AGCTTGGA, for which the binding signal in [1] was 7.7 upbm affinity estimate (log intensity, higher = more binding, comparable within an allelic series); in [3] it was 7.63 upbm affinity estimate (log intensity, higher = more binding, comparable within an allelic series).

As to AATGATTA, the binding signal in assay [1] is 13.1 upbm affinity estimate (log intensity, higher = more binding, comparable within an allelic series); in assay [5], 12 upbm affinity estimate (log intensity, higher = more binding, comparable within an allelic series); in assay [3], 13.8 upbm affinity estimate (log intensity, higher = more binding, comparable within an allelic series).

As to CCCGCGGG, the binding signal in assay [1] is 8.38 upbm affinity estimate (log intensity, higher = more binding, comparable within an allelic series); in assay [6] it was 9.46 upbm affinity estimate (log intensity, higher = more binding, comparable within an allelic series); in assay [7] it was 7.19 upbm affinity estimate (log intensity, higher = more binding, comparable within an allelic series); in assay [3] it was 7.82 upbm affinity estimate (log intensity, higher = more binding, comparable within an allelic series); in assay [8], 10.4 upbm affinity estimate (log intensity, higher = more binding, comparable within an allelic series); in [9] it was 10.4 upbm affinity estimate (log intensity, higher = more binding, comparable within an allelic series). In addition, the binding signal in assay [10] was 9.2 upbm affinity estimate (log intensity, higher = more binding, comparable within an allelic series); in assay [11], 7.26 upbm affinity estimate (log intensity, higher = more binding, comparable within an allelic series).

As for GCGGCTGA, the binding signal in assay [1] was 7.8 upbm affinity estimate (log intensity, higher = more binding, comparable within an allelic series); in [3], 7.53 upbm affinity estimate (log intensity, higher = more binding, comparable within an allelic series).

Take AGGCGCGC: the binding signal in assay [1] was 7.53 upbm affinity estimate (log intensity, higher = more binding, comparable within an allelic series); in assay [2] it was 9.19 upbm affinity estimate (log intensity, higher = more binding, comparable within an allelic series); in assay [3] it was 7.6 upbm affinity estimate (log intensity, higher = more binding, comparable within an allelic series); in [12] it was 6.59 upbm affinity estimate (log intensity, higher = more binding, comparable within an allelic series); in assay [13], 6.72 upbm affinity estimate (log intensity, higher = more binding, comparable within an allelic series); in [14] it was 6.44 upbm affinity estimate (log intensity, higher = more binding, comparable within an allelic series). Also, the binding signal in assay [4] was 8.96 upbm affinity estimate (log intensity, higher = more binding, comparable within an allelic series).

Turning to CTAGGCAG, the binding signal in [1] was 8.13 upbm affinity estimate (log intensity, higher = more binding, comparable within an allelic series); in assay [3], 7.88 upbm affinity estimate (log intensity, higher = more binding, comparable within an allelic series).

In the case of AAGCCAAT, the binding signal in [1] is 10.3 upbm affinity estimate (log intensity, higher = more binding, comparable within an allelic series); in assay [3] it was 10.6 upbm affinity estimate (log intensity, higher = more binding, comparable within an allelic series).

Consider AAACGAGT, for which the binding signal in [1] was 9.6 upbm affinity estimate (log intensity, higher = more binding, comparable within an allelic series); in assay [3], 9.41 upbm affinity estimate (log intensity, higher = more binding, comparable within an allelic series).

Regarding CGGGACCA, the binding signal in assay [1] is 7.51 upbm affinity estimate (log intensity, higher = more binding, comparable within an allelic series); in assay [15] it was 10.1 upbm affinity estimate (log intensity, higher = more binding, comparable within an allelic series); in assay [3] it was 7.58 upbm affinity estimate (log intensity, higher = more binding, comparable within an allelic series); in assay [16], 9.71 upbm affinity estimate (log intensity, higher = more binding, comparable within an allelic series); in assay [17], 10.1 upbm affinity estimate (log intensity, higher = more binding, comparable within an allelic series).

As for CGTCGTTA, the binding signal in assay [1] is 10.9 upbm affinity estimate (log intensity, higher = more binding, comparable within an allelic series); in assay [3], 11 upbm affinity estimate (log intensity, higher = more binding, comparable within an allelic series).

Turning to CCAGCTCG, the binding signal in assay [1] was 7.72 upbm affinity estimate (log intensity, higher = more binding, comparable within an allelic series); in assay [18] it was 8.09 upbm affinity estimate (log intensity, higher = more binding, comparable within an allelic series); in [19] it was 8.29 upbm affinity estimate (log intensity, higher = more binding, comparable within an allelic series); in assay [3], 7.66 upbm affinity estimate (log intensity, higher = more binding, comparable within an allelic series).

As for AACGATAT, the binding signal was 10.7 upbm affinity estimate (log intensity, higher = more binding, comparable within an allelic series) in [1] and 10.9 upbm affinity estimate (log intensity, higher = more binding, comparable within an allelic series) in assay [3].

As for CGCTGGCC, the binding signal in assay [1] is 7.45 upbm affinity estimate (log intensity, higher = more binding, comparable within an allelic series); in assay [20] it was 8.99 upbm affinity estimate (log intensity, higher = more binding, comparable within an allelic series); in [21], 9.12 upbm affinity estimate (log intensity, higher = more binding, comparable within an allelic series); in [3] it was 7.53 upbm affinity estimate (log intensity, higher = more binding, comparable within an allelic series); in assay [22] it was 7.62 upbm affinity estimate (log intensity, higher = more binding, comparable within an allelic series); in [23], 9.12 upbm affinity estimate (log intensity, higher = more binding, comparable within an allelic series). Besides, the binding signal was 9.1 upbm affinity estimate (log intensity, higher = more binding, comparable within an allelic series) in [24]; 7.39 upbm affinity estimate (log intensity, higher = more binding, comparable within an allelic series) in [25]; 9.14 upbm affinity estimate (log intensity, higher = more binding, comparable within an allelic series) in [26]; 7.58 upbm affinity estimate (log intensity, higher = more binding, comparable within an allelic series) in assay [27]; 7.61 upbm affinity estimate (log intensity, higher = more binding, comparable within an allelic series) in assay [28]; 9.18 upbm affinity estimate (log intensity, higher = more binding, comparable within an allelic series) in assay [29]. For the same sequence, in [30], the binding signal was 7.65 upbm affinity estimate (log intensity, higher = more binding, comparable within an allelic series).

Regarding CAATAAGA, the binding signal was 9.65 upbm affinity estimate (log intensity, higher = more binding, comparable within an allelic series) in assay [1] and 9.56 upbm affinity estimate (log intensity, higher = more binding, comparable within an allelic series) in [3].

CAGGGTCC: the binding signal was 7.33 upbm affinity estimate (log intensity, higher = more binding, comparable within an allelic series) in assay [1]; 10 upbm affinity estimate (log intensity, higher = more binding, comparable within an allelic series) in assay [15]; 7.37 upbm affinity estimate (log intensity, higher = more binding, comparable within an allelic series) in assay [3]; 10 upbm affinity estimate (log intensity, higher = more binding, comparable within an allelic series) in [17].

Turning to CCGACGGA, the binding signal was 7.67 upbm affinity estimate (log intensity, higher = more binding, comparable within an allelic series) in [1] and 7.56 upbm affinity estimate (log intensity, higher = more binding, comparable within an allelic series) in assay [3].

As for ATTGATCC, the binding signal in assay [1] was 10.1 upbm affinity estimate (log intensity, higher = more binding, comparable within an allelic series); in assay [3], 10 upbm affinity estimate (log intensity, higher = more binding, comparable within an allelic series).

For the sequence CACGTGGG, the binding signal in [1] is 7.46 upbm affinity estimate (log intensity, higher = more binding, comparable within an allelic series); in assay [3], 7.46 upbm affinity estimate (log intensity, higher = more binding, comparable within an allelic series).

As for ACTATATG, the binding signal in [1] was 9.48 upbm affinity estimate (log intensity, higher = more binding, comparable within an allelic series); in assay [3], 9.35 upbm affinity estimate (log intensity, higher = more binding, comparable within an allelic series).

Turning to ATATGATG, the binding signal is 10 upbm affinity estimate (log intensity, higher = more binding, comparable within an allelic series) in [1] and 10.1 upbm affinity estimate (log intensity, higher = more binding, comparable within an allelic series) in assay [3].
